Reference: PubChem BioAssay (Tox21)
Results filed as inconclusive are left out. The source made the active and inactive calls. Calls follow the shape of the dose curve; as a rule, active = well fitted curve in the direction sought with a large enough effect in the repeat runs; inconclusive = weak or mixed curves; inactive = no such curve, though single readings can be large; an effect the other way counts as inactive or inconclusive.

What was measured:
[1] = qHTS RealTime-Glo MT Cell Viability Assay in HEK293 cells - 16 hour (AID 1224872); also: nearly all actives have a fitted effect of over 50% in size; also: potency is read from the fitted curve at half-maximal effect
How it was run: (§1)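 Assay medium contained NanoLuc luciferase plus cell-permeant prosubstrate, added with HEK293 cells at 600 cells/well. After 5 h at 37 C/5% CO2 compounds were added; plates stayed at 37 C for 40 h with serial luminescence reads.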

[2] = qHTS RealTime-Glo MT Cell Viability Assay in HepG2 cells - 8 hour (AID 1224873); also: nearly all actives have a fitted effect of over 55% in size; also: potency is read from the fitted curve at half-maximal effect
How it was run: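 HepG2 cells (600/well) mixed with RealTime-Glo MT reagent, settled 5 h at 37 C/5% CO2 before compound addition. Nonlytic NanoLuc luminescence from viable-cell prosubstrate reduction read repeatedly during 40 h treatment at 37 C.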

[3] = qHTS RealTime-Glo MT Cell Viability Assay in HEK293 cells - 40 hour (AID 1224874); settings: RealTime-Glo luminescence; max response: active compounds read low; also: nearly all actives have a fitted effect of over 50% in size; also: potency is read from the fitted curve at half-maximal effect
How it was run: (§2)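 600 HEK293 cells per well, dispensed already mixed with RealTime-Glo MT reagents. Compound dosing came 5 h later. The same wells were read for luminescence at 0, 8, 16, 24, 32 and 40 h of exposure at 37 C.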

[4] = A CellTox Green Cytotoxicity Assay to monitor cytotoxicity in HEK293 cells - 24 hour (AID 1224875); also: nearly all actives have a fitted effect of over 45% in size; also: potency is read from the fitted curve at half-maximal effect
How it was run: (§3)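 Dead-cell fluorescence measured kinetically: asymmetric cyanine dye, HEK293, 600 cells/well, 5 h settle, 23 nL cpd/DMSO, 37 C, reads 0–40 h every 8 h.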

[5] = A CellTox Green Cytotoxicity Assay to monitor cytotoxicity in HepG2 cells - 16 hour (AID 1224876); also: nearly all actives have a fitted effect of over 45% in size; also: potency is read from the fitted curve at half-maximal effect
How it was run: (§4)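 First, HepG2 cells (600/well) mixed with reagent were plated; second, after 5 h at 37 C they received compounds via pintool; third, fluorescence was measured at 0 h through 40 h at 8 h intervals.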

[6] = qHTS RealTime-Glo MT Cell Viability Assay in HepG2 cells - 32 hour (AID 1224877); also: nearly all actives have a fitted effect of over 55% in size; also: potency is read from the fitted curve at half-maximal effect
How it was run: (§5)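 qHTS, HepG2, 600 cells/well, RealTime-Glo (NanoLuc + prosubstrate) added with cells; 5 h preincubation; DMSO compound addition; 37 C; luminescence at 0/8/16/24/32/40 h.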

[7] = A CellTox Green Cytotoxicity Assay to monitor cytotoxicity in HepG2 cells - 40 hour (AID 1224879); also: nearly all actives have a fitted effect of over 40% in size; also: potency is read from the fitted curve at half-maximal effect
How it was run: as §4

[8] = qHTS RealTime-Glo MT Cell Viability Assay in HEK293 cells - 0 hour (AID 1224880); also: nearly all actives have a fitted effect of over 45% in size; also: potency is read from the fitted curve at half-maximal effect
How it was run: as §2

[9] = A CellTox Green Cytotoxicity Assay to monitor cytotoxicity in HEK293 cells - 32 hour (AID 1224881); also: nearly all actives have a fitted effect of over 40% in size; also: potency is read from the fitted curve at half-maximal effect
How it was run: as §3

[10] = A CellTox Green Cytotoxicity Assay to monitor cytotoxicity in HepG2 cells - 0 hour (AID 1224882); also: nearly all actives have a fitted effect of over 35% in size
How it was run: as §4

[11] = A CellTox Green Cytotoxicity Assay to monitor cytotoxicity in HepG2 cells - 32 hour (AID 1224883); also: nearly all actives have a fitted effect of over 50% in size; also: potency is read from the fitted curve at half-maximal effect
How it was run: as §4

[12] = qHTS RealTime-Glo MT Cell Viability Assay in HepG2 cells - 16 hour (AID 1224885); also: nearly all actives have a fitted effect of over 50% in size; also: potency is read from the fitted curve at half-maximal effect
How it was run: as §5

[13] = qHTS RealTime-Glo MT Cell Viability Assay in HEK293 cells - 24 hour (AID 1224886); also: nearly all actives have a fitted effect of over 50% in size; also: potency is read from the fitted curve at half-maximal effect
How it was run: as §1

[14] = qHTS RealTime-Glo MT Cell Viability Assay in HEK293 cells - 8 hour (AID 1224887); also: nearly all actives have a fitted effect of over 50% in size; also: potency is read from the fitted curve at half-maximal effect
How it was run: as §2

[15] = A CellTox Green Cytotoxicity Assay to monitor cytotoxicity in HEK293 cells - 16 hour (AID 1224888); also: nearly all actives have a fitted effect of over 35% in size; also: potency is read from the fitted curve at half-maximal effect
How it was run: as §3

[16] = qHTS RealTime-Glo MT Cell Viability Assay in HepG2 cells - 0 hour (AID 1224889); also: nearly all actives have a fitted effect of over 50% in size; also: potency is read from the fitted curve at half-maximal effect
How it was run: as §5

[17] = A CellTox Green Cytotoxicity Assay to monitor cytotoxicity in HepG2 cells - 8 hour (AID 1224890); also: nearly all actives have a fitted effect of over 45% in size; also: potency is read from the fitted curve at half-maximal effect
How it was run: as §4

[18] = qHTS assay to identify small molecule antagonists of the estrogen receptor alpha (ER-alpha) signaling pathway using the BG1 cell line in the presence of 0.1 nM 17-beta-estradiol - cell viability counter screen (AID 1259241); also: nearly all actives have a fitted effect of over 40% in size; also: potency is read from the fitted curve at half-maximal effect
How it was run: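 Measures cytotoxicity alongside the ER-alpha antagonist readout: VM7Luc4E2 cells, charcoal-stripped serum, 0.1 nM 17beta-estradiol final, 22 hr compound incubation at 37C, CellTiter-Fluor fluorescence.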

[19] = A CellTox Green Cytotoxicity Assay to monitor cytotoxicity in HepG2 cells - 24 hour (AID 1224878); also: nearly all actives have a fitted effect of over 45% in size; also: potency is read from the fitted curve at half-maximal effect
How it was run: as §4

[20] = A CellTox Green Cytotoxicity Assay to monitor cytotoxicity in HEK293 cells - 8 hour (AID 1224884); also: nearly all actives have a fitted effect of over 35% in size
How it was run: as §3
% is scaled to controls: 0 for no effect and ±100 for the full control effect.

CCOC(=O)CCN(SN(C)C(=O)Oc1cccc2c1OC(C)(C)C2)C(C)C
inactive: Potency [1] | Potency [2] | max response [3] -6% | Potency [4] | Potency [5] | Potency [6] | Potency [7] | Potency [8] | Potency [9] | Potency [10] | Potency [11] | Potency [12] | Potency [13] | Potency [14] | Potency [15] | Potency [16] | Potency [17] | Potency [18]

COC(=O)/C=C(\C)OP(=O)(OC)OC
inactive: Potency [1] | Potency [2] | max response [3] -4% | Potency [4] | Potency [5] | Potency [6] | Potency [7] | Potency [8] | Potency [9] | Potency [10] | Potency [11] | Potency [12] | Potency [13] | Potency [14] | Potency [15] | Potency [16] | Potency [17] | Potency [18]

N#Cc1ccc(N(CC(N)=O)CC(F)(F)F)cc1C(F)(F)F
inactive: Potency [1] | Potency [2] | max response [3] 0.171% | Potency [4] | Potency [5] | Potency [6] | Potency [19] | Potency [7] | Potency [8] | Potency [9] | Potency [11] | Potency [20] | Potency [12] | Potency [13] | Potency [14] | Potency [15] | Potency [16] | Potency [17] | Potency [18]

CC1CCCC1
inactive: Potency [1] | Potency [2] | max response [3] -28.5% | Potency [4] | Potency [5] | Potency [19] | Potency [7] | Potency [8] | Potency [9] | Potency [10] | Potency [11] | Potency [20] | Potency [12] | Potency [13] | Potency [14] | Potency [16] | Potency [17]

CNN
inactive: Potency [1] | Potency [2] | max response [3] 9.14% | Potency [4] | Potency [5] | Potency [6] | Potency [19] | Potency [7] | Potency [8] | Potency [9] | Potency [11] | Potency [20] | Potency [12] | Potency [13] | Potency [14] | Potency [15] | Potency [16] | Potency [17] | Potency [18]

CNC(=O)O/N=C(\C)C(C)S(C)(=O)=O (configuration not stated)
inactive: Potency [1] | Potency [2] | max response [3] 1.59% | Potency [4] | Potency [5] | Potency [6] | Potency [8] | Potency [9] | Potency [10] | Potency [20] | Potency [12] | Potency [13] | Potency [14] | Potency [15] | Potency [16] | Potency [17]

CCCCON=O
inactive: Potency [1] | Potency [2] | max response [3] 4.44% | Potency [4] | Potency [5] | Potency [19] | Potency [7] | Potency [8] | Potency [9] | Potency [10] | Potency [11] | Potency [20] | Potency [12] | Potency [13] | Potency [14] | Potency [15] | Potency [16] | Potency [17] | Potency [18]

CCC1(CC)C(=O)N=C(O)NC1=O
inactive: Potency [1] | Potency [2] | max response [3] -0.914% | Potency [4] | Potency [5] | Potency [6] | Potency [7] | Potency [8] | Potency [9] | Potency [10] | Potency [11] | Potency [12] | Potency [13] | Potency [14] | Potency [15] | Potency [16] | Potency [17] | Potency [18]

CSC(C)(C)/C=N/O
inactive: Potency [1] | Potency [2] | max response [3] 2.63% | Potency [4] | Potency [5] | Potency [19] | Potency [7] | Potency [8] | Potency [9] | Potency [10] | Potency [11] | Potency [20] | Potency [12] | Potency [13] | Potency [14] | Potency [15] | Potency [16] | Potency [17]

C=CC(=O)[O][Sn]([CH2]CCC)([CH2]CCC)[CH2]CCC
active: Potency [1] 0.549 µM | Potency [2] 0.977 µM | Potency [3] 0.389 µM | Potency [4] 7.76 µM | Potency [5] 0.616 µM | Potency [6] 0.389 µM | Potency [19] 0.692 µM | Potency [7] 0.549 µM | Potency [9] 3.47 µM | Potency [11] 0.692 µM | Potency [12] 0.549 µM | Potency [13] 0.436 µM | Potency [14] 0.871 µM | Potency [17] 0.977 µM | Potency [18] 27.3 µM
inactive: Potency [10] | Potency [16]

N#Cc1sc2c(=O)c3ccccc3c(=O)c=2sc1C#N
inactive: Potency [10] | Potency [20]
active: Potency [1] 11 µM | Potency [2] 9.77 µM | Potency [3] 17.4 µM | Potency [4] 21.9 µM | Potency [5] 17.4 µM | Potency [19] 12.3 µM | Potency [7] 13.8 µM | Potency [8] 7.76 µM | Potency [9] 13.8 µM | Potency [11] 13.8 µM | Potency [12] 9.77 µM | Potency [13] 15.5 µM | Potency [14] 6.92 µM | Potency [15] 43.6 µM | Potency [16] 21.9 µM | Potency [17] 54.9 µM | Potency [18] 5.45 µM

O.O.O.O.O.O.O=S(=O)([O-])[O-].[Ni+2]
inactive: Potency [1] | Potency [2] | max response [3] -26.5% | Potency [4] | Potency [5] | Potency [6] | Potency [7] | Potency [8] | Potency [9] | Potency [10] | Potency [20] | Potency [12] | Potency [13] | Potency [14] | Potency [15] | Potency [17] | Potency [18]

[Cl-].[Cl-].[Cl-].[Yb+3]
inactive: Potency [1] | Potency [2] | max response [3] 28.3% | Potency [4] | Potency [5] | Potency [6] | Potency [7] | Potency [8] | Potency [9] | Potency [11] | Potency [20] | Potency [12] | Potency [13] | Potency [14] | Potency [15] | Potency [17] | Potency [18]
